Experimental findings from article PMC12820563, “FoxP3 forms a head-to-head dimer in vivo and stabilizes its multimerization on adjacent microsatellites” are described below.

The full ranking holds about 16,000 sequences; the median of “rpm ratio (pull-down/input)” is about 0.94, and the highest 2% start at about 1.7. For the sample, the highest values were picked, then their nearest neighbours and some sequences at random.

For the assay, the target named is T1, MBP-FoxP1dN (Mus musculus, UniProt P58462 326-579).
T1 sequence: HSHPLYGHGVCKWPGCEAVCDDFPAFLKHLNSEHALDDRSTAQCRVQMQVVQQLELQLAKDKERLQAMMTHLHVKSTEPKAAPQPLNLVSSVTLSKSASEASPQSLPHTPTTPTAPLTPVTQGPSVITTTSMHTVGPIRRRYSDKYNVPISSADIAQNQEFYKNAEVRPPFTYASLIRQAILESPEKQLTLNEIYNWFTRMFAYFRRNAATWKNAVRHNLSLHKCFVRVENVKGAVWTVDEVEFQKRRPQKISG
The experiment in a line: PD-seq (MBP pull-down with sequencing); 20 mM Tris-HCl pH 7.5, 100 mM NaCl, 1.5 mM MgCl2, 0.4 uM protein, 0.1 uM dsDNA library, 30 min, room temperature, amylose pull-down; high values mean tight binding. To be noted: protein: recombinant; tags: His6-MBP; chain copies: 2; dsDNA, one strand shown. In short, it runs like this: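 Mouse FoxP3 or FoxP1 fragment lacking the N-terminus, His6-MBP-tagged and expressed in E. coli, was incubated at 0.4 µM with 0.1 µM Klenow-filled degenerate double-stranded DNA library for 30 min at room temperature in Tris pH 7.5 buffer with NaCl and MgCl2. Complexes captured on amylose resin were washed three times and their DNA sequenced on Illumina. Binding is reads-per-million enrichment of pull-down over input, replicates pooled.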
With “GATGATTGTTCTCCCAGCTGATGAATTTTGTACATCGAGTAAACAAATTTTCCTAATCTTTCTGTTCAAGCGCCATCTAC”, the binding signal was 1.22 RPM ratio (pull-down/input).
As for “GATGATTGTTCTCCCAGCTGATGAATTAACAGTTTCGAGTAAACAAATTTTCCTAATCTTTCTGTTCAAGCGCCATCTAC”, the figure is 1.09 RPM ratio (pull-down/input); as for “GATGATTGTTCTCCCAGCTGATGAATTACTGATTTCGAGTAAACAAATTTTCCTAATCTTTCTGTTCAAGCGCCATCTAC”, 1.24 RPM ratio (pull-down/input).
As for “GATGATTGTTCTCCCAGCTGATGAATTCGCTTAATCGAGTAAACAAATTTTCCTAATCTTTCTGTTCAAGCGCCATCTAC”, the figure is 0.936 RPM ratio (pull-down/input); as for “GATGATTGTTCTCCCAGCTGATGAATTACAACAATCGAGTAAACAAATTTTCCTAATCTTTCTGTTCAAGCGCCATCTAC”, 2.1 RPM ratio (pull-down/input); as for “GATGATTGTTCTCCCAGCTGATGAATTTGTTTTCTCGAGTAAACAAATTTTCCTAATCTTTCTGTTCAAGCGCCATCTAC”, 2.32 RPM ratio (pull-down/input).
Turning to “GATGATTGTTCTCCCAGCTGATGAATTTTTGTGGTCGAGTAAACAAATTTTCCTAATCTTTCTGTTCAAGCGCCATCTAC”, the binding signal is 1.23 RPM ratio (pull-down/input).
As for “GATGATTGTTCTCCCAGCTGATGAATTTCTGTAATCGAGTAAACAAATTTTCCTAATCTTTCTGTTCAAGCGCCATCTAC”, the figure is 1.49 RPM ratio (pull-down/input); as for “GATGATTGTTCTCCCAGCTGATGAATTCCCTACCTCGAGTAAACAAATTTTCCTAATCTTTCTGTTCAAGCGCCATCTAC”, 0.836 RPM ratio (pull-down/input).
As for “GATGATTGTTCTCCCAGCTGATGAATTAGTGTTTTCGAGTAAACAAATTTTCCTAATCTTTCTGTTCAAGCGCCATCTAC”, the figure is 2.42 RPM ratio (pull-down/input); as for “GATGATTGTTCTCCCAGCTGATGAATTAAATTTGTCGAGTAAACAAATTTTCCTAATCTTTCTGTTCAAGCGCCATCTAC”, 1.06 RPM ratio (pull-down/input); as for “GATGATTGTTCTCCCAGCTGATGAATTGTATTTTTCGAGTAAACAAATTTTCCTAATCTTTCTGTTCAAGCGCCATCTAC”, 1.8 RPM ratio (pull-down/input).
As for “GATGATTGTTCTCCCAGCTGATGAATTCTAAACATCGAGTAAACAAATTTTCCTAATCTTTCTGTTCAAGCGCCATCTAC”, the figure is 2.07 RPM ratio (pull-down/input); as for “GATGATTGTTCTCCCAGCTGATGAATTGTTGATATCGAGTAAACAAATTTTCCTAATCTTTCTGTTCAAGCGCCATCTAC”, 2.16 RPM ratio (pull-down/input); as for “GATGATTGTTCTCCCAGCTGATGAATTATTAGTATCGAGTAAACAAATTTTCCTAATCTTTCTGTTCAAGCGCCATCTAC”, 1.46 RPM ratio (pull-down/input).
Take “GATGATTGTTCTCCCAGCTGATGAATTTTCTATTTCGAGTAAACAAATTTTCCTAATCTTTCTGTTCAAGCGCCATCTAC”: the binding signal was 0.975 RPM ratio (pull-down/input).
As for “GATGATTGTTCTCCCAGCTGATGAATTTGCATTATCGAGTAAACAAATTTTCCTAATCTTTCTGTTCAAGCGCCATCTAC”, the figure is 1.49 RPM ratio (pull-down/input).
As for “GATGATTGTTCTCCCAGCTGATGAATTCACTCCCTCGAGTAAACAAATTTTCCTAATCTTTCTGTTCAAGCGCCATCTAC”, the figure is 0.792 RPM ratio (pull-down/input).
As for “GATGATTGTTCTCCCAGCTGATGAATTAGACTGATCGAGTAAACAAATTTTCCTAATCTTTCTGTTCAAGCGCCATCTAC”, the figure is 0.851 RPM ratio (pull-down/input).
As to “GATGATTGTTCTCCCAGCTGATGAATTAAAGAGTTCGAGTAAACAAATTTTCCTAATCTTTCTGTTCAAGCGCCATCTAC”, the binding signal was 0.941 RPM ratio (pull-down/input).
As for “GATGATTGTTCTCCCAGCTGATGAATTTGCTGTATCGAGTAAACAAATTTTCCTAATCTTTCTGTTCAAGCGCCATCTAC”, the figure is 1.16 RPM ratio (pull-down/input).
As for “GATGATTGTTCTCCCAGCTGATGAATTATTATGATCGAGTAAACAAATTTTCCTAATCTTTCTGTTCAAGCGCCATCTAC”, the figure is 1.41 RPM ratio (pull-down/input); as for “GATGATTGTTCTCCCAGCTGATGAATTGATGACATCGAGTAAACAAATTTTCCTAATCTTTCTGTTCAAGCGCCATCTAC”, 1.34 RPM ratio (pull-down/input); as for “GATGATTGTTCTCCCAGCTGATGAATTCAAGATATCGAGTAAACAAATTTTCCTAATCTTTCTGTTCAAGCGCCATCTAC”, 0.908 RPM ratio (pull-down/input).
As for “GATGATTGTTCTCCCAGCTGATGAATTTTTTTAGTCGAGTAAACAAATTTTCCTAATCTTTCTGTTCAAGCGCCATCTAC”, the figure is 1.05 RPM ratio (pull-down/input); as for “GATGATTGTTCTCCCAGCTGATGAATTTGATTCCTCGAGTAAACAAATTTTCCTAATCTTTCTGTTCAAGCGCCATCTAC”, 0.839 RPM ratio (pull-down/input).
For the sequence “GATGATTGTTCTCCCAGCTGATGAATTCCTATTGTCGAGTAAACAAATTTTCCTAATCTTTCTGTTCAAGCGCCATCTAC”, the binding signal is 2.02 RPM ratio (pull-down/input).
As for “GATGATTGTTCTCCCAGCTGATGAATTAACAGACTCGAGTAAACAAATTTTCCTAATCTTTCTGTTCAAGCGCCATCTAC”, the figure is 0.866 RPM ratio (pull-down/input); as for “GATGATTGTTCTCCCAGCTGATGAATTATTCGTTTCGAGTAAACAAATTTTCCTAATCTTTCTGTTCAAGCGCCATCTAC”, 1.01 RPM ratio (pull-down/input); as for “GATGATTGTTCTCCCAGCTGATGAATTGTATCTTTCGAGTAAACAAATTTTCCTAATCTTTCTGTTCAAGCGCCATCTAC”, 1.31 RPM ratio (pull-down/input).
As for “GATGATTGTTCTCCCAGCTGATGAATTTTCTGTTTCGAGTAAACAAATTTTCCTAATCTTTCTGTTCAAGCGCCATCTAC”, the figure is 0.977 RPM ratio (pull-down/input); as for “GATGATTGTTCTCCCAGCTGATGAATTCATCGCCTCGAGTAAACAAATTTTCCTAATCTTTCTGTTCAAGCGCCATCTAC”, 0.873 RPM ratio (pull-down/input); as for “GATGATTGTTCTCCCAGCTGATGAATTGACGCGGTCGAGTAAACAAATTTTCCTAATCTTTCTGTTCAAGCGCCATCTAC”, 1.01 RPM ratio (pull-down/input).
Take “GATGATTGTTCTCCCAGCTGATGAATTTGTTTACTCGAGTAAACAAATTTTCCTAATCTTTCTGTTCAAGCGCCATCTAC”: the binding signal was 2.62 RPM ratio (pull-down/input).
